Experimental data from PubChem BioAssay (EPA / NIEHS).
Records with an inconclusive call do not appear. Activity calls are given as the source filed them. Rule for the calls: active = hit-call score of the fitted dose curve at least 0.9, where 1 is the maximum; inconclusive = response in the unintended direction; inactive = score below 0.9.

What was measured:
[1] = TOX21_p53_BLA_p5_viability: Viability Assessment in the Tox21 HCT-116 p53 Agonism Beta-lactamase Assay, Phase 5 (AID 2283600)
In short: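 Viability is taken from cellular ATP content, measured by luciferase luminescence in the same wells after the beta-lactamase ratio read. Cells are seeded at 4000 per well and exposed to DMSO-dissolved compounds, diluted 217-fold, for 16 h.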

[2] = target: Cellular tumor antigen p53 (Homo sapiens) (UniProt P04637); assay: TOX21_p53_BLA_p4_ratio: Tox21 HCT-116 p53 Agonism Beta-lactamase Assay, Ratio, Phase 4 (AID 2283601)
In short: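 HCT116 cells carrying an inducible beta-lactamase reporter were plated at 4000 cells/well, rested 5 h, then exposed to compounds in DMSO (217-fold dilution) for 16 h at 37C. CCF4-AM substrate was loaded 2 h at room temperature; 460/530 nm emission ratio scored gain-of-signal versus DMSO.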

[3] = target: Cellular tumor antigen p53 (Homo sapiens) (UniProt P04637); assay: TOX21_p53_BLA_p5_ratio: Tox21 HCT-116 p53 Agonism Beta-lactamase Assay, Ratio, Phase 5 (AID 2283599)
In short: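 HCT-116 cells carrying a p53-inducible beta-lactamase reporter were seeded at 4000 cells/well and dosed after 5 h with compound in DMSO (217-fold dilution). After 16 h at 37C, CCF4-AM substrate was added for 2 h, and the 460/530 nm emission ratio was scored as gain-of-signal versus DMSO.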

[4] = TOX21_p53_BLA_p4_viability: Viability Assessment in the Tox21 HCT-116 p53 Agonism Beta-lactamase Assay, Phase 4 (AID 2283597);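 note: hits lower the luminescence signal meaning cytotoxicity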
In short: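 Viability is taken as cellular ATP: after 16 h compound exposure of HCT116 cells and a 2 h room-temperature CCF4-AM substrate step, CellTiter-Glo reagent is added and luminescence is measured 30 min later.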

Sequence of Cellular tumor antigen p53 (Homo sapiens) (P04637 whole entry, looked up): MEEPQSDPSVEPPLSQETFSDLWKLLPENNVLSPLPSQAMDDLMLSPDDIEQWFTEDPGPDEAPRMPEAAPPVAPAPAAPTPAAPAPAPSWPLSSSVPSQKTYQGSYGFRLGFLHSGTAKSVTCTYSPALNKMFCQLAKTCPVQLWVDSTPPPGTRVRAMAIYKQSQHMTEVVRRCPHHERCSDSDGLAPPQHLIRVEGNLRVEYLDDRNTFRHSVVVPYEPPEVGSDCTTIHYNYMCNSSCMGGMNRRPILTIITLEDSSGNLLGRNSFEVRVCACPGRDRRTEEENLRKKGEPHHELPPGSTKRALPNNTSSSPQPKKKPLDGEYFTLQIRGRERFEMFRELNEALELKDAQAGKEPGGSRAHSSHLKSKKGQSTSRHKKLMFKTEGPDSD

SMILES | outcome [1] | outcome [2] | outcome [3] | outcome [4]
CNCCC(Oc1ccccc1OC)c1ccccc1 (stereo not given) | inactive | inactive | – | –
CC(C)N(C)C | inactive | – | inactive | –
C[C@H]1c2cccc(O)c2C(O)=C2C(=O)[C@]3(O)C(O)=C(C(N)=O)C(=O)[C@@H](N(C)C)[C@@H]3[C@@H](O)[C@@H]21 | – | inactive | – | inactive
CC(=O)N[C@@H](CC(=O)N[C@@H](CCC(=O)O)C(=O)O)C(=O)O | inactive | inactive | inactive | –
O=S(=O)(O)CO | – | inactive | inactive | –
Nc1ccc([N+](=O)[O-])c(N)c1 | – | inactive | – | inactive
C[C@H]1NCc2cc(-c3ccc4c(=O)c(C(=O)O)cn(C5CC5)c4c3OC(F)F)ccc21 | inactive | – | inactive | –
c1ccc2c(CCC3CCNCC3)c[nH]c2c1 | inactive | inactive | inactive | –
C=CC(C)(O)CCCC(C)CCCC(C)CCCC(C)C (stereo not given) | inactive | – | – | –
Cc1ccccc1N=Nc1ccc(N=Nc2c(O)ccc3ccccc23)c(C)c1 | inactive | – | – | –
Nc1ccccc1S(=O)(=O)O | inactive | inactive | inactive | –
CCOC(=O)c1ccc(OC(=O)CCCCCN=C(N)N)cc1 | inactive | – | inactive | –
CCO/C([O-])=N/c1c[n+](N2CCOCC2)no1 | inactive | inactive | inactive | –
COc1ccc(CCC(=O)c2c(O)cc(O[C@@H]3O[C@H](CO)[C@@H](O)[C@H](O)[C@H]3O[C@@H]3O[C@@H](C)[C@H](O)[C@@H](O)[C@H]3O)cc2O)cc1O | inactive | inactive | inactive | –
O=C(O)CNC(=O)c1ccc(CO)o1 | – | inactive | inactive | –
Nc1ccc(S(=O)(=O)NC(=O)c2ccccc2)cc1 | – | inactive | inactive | –
